{"source": "PubChem BioAssay (NCATS)", "key": {"[1]": {"assay": "qHTS drug screen for cell cycle checkpoint inhibitors in PARPi-resistant BRCA-mutant ovarian cancer cell lines. (AID 1963452)", "settings": "PEO1/OlaR viability, CellTiter-Glo luminescence, 96 h; for Z-AUC: stronger effect = lower value", "how_it_was_run": "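PEO1, PEO4 and PEO1/OlaR ovarian cancer cells, 600 per well, exposed 96 h at 37C to a dilution series. Viability read by CellTiter-Glo luminescence, normalized to DMSO and empty wells; activity summarized as Z-AUC.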"}, "[2]": {"assay": "qHTS profiling for inhibitors of Plasmodium falciparum proliferation (AID 504749; active = well fitted inhibition curve with a large enough effect;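 as to activity, negative = inhibition: 0% = DMSO vehicle and full inhibition = artemisinin control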; as to all read-outs here: nearly all actives have a fitted effect of over 60% in size)", "settings": "P. falciparum in erythrocytes, SYBR Green DNA, 72 h; for activity, negative = inhibition: at 28.7 µM (top of the series)", "how_it_was_run": "(§1)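 Infected RBCs, 0.3% parasitemia/2.5% Hct final; cpd 72 h, 37 C, 5% CO2; lysis buffer with saponin/triton/SYBR Green I, o/n RT dark; FI 485/535; norm. to artemisinin (0.29 uM) and DMSO.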"}, "3D7": {"tested_on": "3D7", "assay": "qHTS profiling for inhibitors of Plasmodium falciparum proliferation (AID 504749)", "settings": "P. falciparum in erythrocytes, SYBR Green DNA, 72 h; series mostly up to 28.7 µM", "how_it_was_run": "as §1"}, "7G8": {"tested_on": "7G8", "assay": "qHTS profiling for inhibitors of Plasmodium falciparum proliferation (AID 504749)", "settings": "P. falciparum in erythrocytes, SYBR Green DNA, 72 h; series mostly up to 28.7 µM", "how_it_was_run": "as §1"}, "AA1029": {"tested_on": "AA1029", "assay": "qHTS profiling for inhibitors of Plasmodium falciparum proliferation (AID 504749)", "settings": "P. falciparum in erythrocytes, SYBR Green DNA, 72 h; series mostly up to 28.7 µM", "how_it_was_run": "as §1"}, "AS120": {"tested_on": "AS120", "assay": "qHTS profiling for inhibitors of Plasmodium falciparum proliferation (AID 504749)", "settings": "P. falciparum in erythrocytes, SYBR Green DNA, 72 h; series mostly up to 28.7 µM", "how_it_was_run": "as §1"}, "ATS189": {"tested_on": "ATS189", "assay": "qHTS profiling for inhibitors of Plasmodium falciparum proliferation (AID 504749)", "settings": "P. falciparum in erythrocytes, SYBR Green DNA, 72 h; series mostly up to 28.7 µM", "how_it_was_run": "as §1"}, "C2A": {"tested_on": "C2A", "assay": "qHTS profiling for inhibitors of Plasmodium falciparum proliferation (AID 504749)", "settings": "P. falciparum in erythrocytes, SYBR Green DNA, 72 h; series mostly up to 28.7 µM", "how_it_was_run": "as §1"}, "ATS95": {"tested_on": "ATS95", "assay": "qHTS profiling for inhibitors of Plasmodium falciparum proliferation (AID 504749)", "settings": "P. falciparum in erythrocytes, SYBR Green DNA, 72 h", "how_it_was_run": "as §1"}, "[3]": {"settings": "measured here: PEO1 parental Z-AUC"}}, "note": "Results filed as inconclusive are left out. Calls of active or inactive are those of the source. Unless noted, calls follow the shape of the full dose curve. Potency is read from the fitted curve at half-maximal effect.", "data": [{"smiles": "CN1C(=O)c2sccc2N(C)c2nc(Nc3ccc(S(N)(=O)=O)cc3)ncc21", "values": [{"measurement": "Z-AUC", "setting": "[1]", "result": "-1.71 (inactive)"}, {"measurement": "Z-AUC", "setting": "[1]; [3]", "result": -0.96}, {"measurement": "Z-AUC", "setting": "[1]; measured here: PEO4 Z-AUC", "result": -1.18}]}, {"smiles": "O=C(NCC(=O)N1CCCC1)Nc1ccc2cnccc2c1", "values": [{"measurement": "Z-AUC", "setting": "[1]", "result": "-0.618 (inactive)"}, {"measurement": "Z-AUC", "setting": "[1]; [3]", "result": -0.349}, {"measurement": "Z-AUC", "setting": "[1]; measured here: PEO4 Z-AUC", "result": -1.01}]}, {"smiles": "O=C(O)C1=CO[C@@H](O[C@@H]2O[C@H](CO)[C@@H](O)[C@H](O)[C@H]2O)[C@@H]2C(CO)=CC[C@H]12", "values": [{"measurement": "Z-AUC", "setting": "[1]", "result": "1.4 (inactive)"}, {"measurement": "Z-AUC", "setting": "[1]; [3]", "result": 1.85}, {"measurement": "Z-AUC", "setting": "[1]; measured here: PEO4 Z-AUC", "result": 1.61}]}, {"smiles": "Cc1ccc(NC(=O)c2ccc(CN3CCNCC3)cc2)cc1Nc1nccc(-c2cccnc2)n1", "values": [{"measurement": "Z-AUC", "setting": "[1]", "result": "0.805 (inactive)"}, {"measurement": "Z-AUC", "setting": "[1]; [3]", "result": 0.225}, {"measurement": "Z-AUC", "setting": "[1]; measured here: PEO4 Z-AUC", "result": 0.453}]}, {"smiles": "CCCOc1ccc2nc(NC(=O)OC)sc2c1", "values": [{"measurement": "activity, negative = inhibition", "setting": "[2]; parasite line A", "result": "-2.17% (inactive)"}, {"measurement": "activity, negative = inhibition", "setting": "[2]; parasite line B", "result": "4.31% (inactive)"}, {"measurement": "Potency", "setting": "3D7", "result": "inactive"}, {"measurement": "Potency", "setting": "7G8", "result": "inactive"}, {"measurement": "Potency", "setting": "AA1029", "result": "inactive"}, {"measurement": "Potency", "setting": "AS120", "result": "inactive"}, {"measurement": "Potency", "setting": "ATS189", "result": "inactive"}, {"measurement": "Potency", "setting": "C2A", "result": "inactive"}]}, {"smiles": "C[C@@H](c1ccc2nccn2c1)n1nnc2ncc(-c3cnn(C)c3)nc21", "values": [{"measurement": "Z-AUC", "setting": "[1]", "result": "-0.155 (inactive)"}, {"measurement": "Z-AUC", "setting": "[1]; [3]", "result": -0.0646}, {"measurement": "Z-AUC", "setting": "[1]; measured here: PEO4 Z-AUC", "result": -0.199}]}, {"smiles": "O=C(c1c(F)ccc(NS(=O)(=O)N2CC[C@@H](F)C2)c1F)c1c[nH]c2ncc(-c3cnc(C4CC4)nc3)cc12", "values": [{"measurement": "Z-AUC", "setting": "[1]", "result": "-0.0874 (inactive)"}, {"measurement": "Z-AUC", "setting": "[1]; [3]", "result": 0.401}, {"measurement": "Z-AUC", "setting": "[1]; measured here: PEO4 Z-AUC", "result": 0.486}]}, {"smiles": "O=C([C@@H](Cc1cccc(C(F)(F)F)c1)NS(=O)(=O)c1cc(F)c2c(c1)CCNC2)N1CCCC1", "values": [{"measurement": "Z-AUC", "setting": "[1]", "result": "-0.343 (inactive)"}, {"measurement": "Z-AUC", "setting": "[1]; [3]", "result": -0.218}, {"measurement": "Z-AUC", "setting": "[1]; measured here: PEO4 Z-AUC", "result": -0.109}]}, {"smiles": "Cc1cc(C(=O)Nc2cc(Oc3ccc4nc(NC(=O)C5CC5)cn4n3)ccc2C)n(C)n1", "values": [{"measurement": "Z-AUC", "setting": "[1]", "result": "-0.702 (inactive)"}, {"measurement": "Z-AUC", "setting": "[1]; [3]", "result": -1.33}, {"measurement": "Z-AUC", "setting": "[1]; measured here: PEO4 Z-AUC", "result": -1.31}]}, {"smiles": "Nc1nc(OCc2cc(Br)cs2)c2[nH]cnc2n1", "values": [{"measurement": "Z-AUC", "setting": "[1]", "result": "-0.86 (inactive)"}, {"measurement": "Z-AUC", "setting": "[1]; [3]", "result": 0.672}, {"measurement": "Z-AUC", "setting": "[1]; measured here: PEO4 Z-AUC", "result": 0.221}]}, {"smiles": "C=CC(=O)Nc1cccc(Nc2nc(Nc3ccc(OCCOC)cc3)ncc2F)c1", "values": [{"measurement": "Z-AUC", "setting": "[1]", "result": "-0.82 (inactive)"}, {"measurement": "Z-AUC", "setting": "[1]; [3]", "result": -1.21}, {"measurement": "Z-AUC", "setting": "[1]; measured here: PEO4 Z-AUC", "result": -1.08}]}, {"smiles": "O=C1NC(=O)C(c2cnc3ccccn23)=C1c1cn2c3c(cc(F)cc13)CN(C(=O)N1CCCCC1)CC2", "values": [{"measurement": "Potency", "setting": "[1]", "result": "174 nM (active)"}, {"measurement": "Z-AUC", "setting": "[1]; [3]", "result": -1.85}, {"measurement": "Z-AUC", "setting": "[1]; measured here: PEO4 Z-AUC", "result": -1.33}]}, {"smiles": "CS(=O)(=O)c1ccc(Oc2cc(F)cc(C#N)c2)c2c1[C@H](O)C(F)(F)C2", "values": [{"measurement": "Z-AUC", "setting": "[1]", "result": "1.42 (inactive)"}, {"measurement": "Z-AUC", "setting": "[1]; [3]", "result": 1.01}, {"measurement": "Z-AUC", "setting": "[1]; measured here: PEO4 Z-AUC", "result": 0.7}]}, {"smiles": "NCC1CCN(c2nccc(-c3ccc4ccccc4c3)n2)CC1", "values": [{"measurement": "Z-AUC", "setting": "[1]", "result": "-1.15 (inactive)"}, {"measurement": "Z-AUC", "setting": "[1]; [3]", "result": 0.563}, {"measurement": "Z-AUC", "setting": "[1]; measured here: PEO4 Z-AUC", "result": -0.738}]}, {"smiles": "CCC(CC)C(c1ccc(Nc2nc3ccccc3s2)cc1)n1cncn1", "note": "(stereo not drawn)", "values": [{"measurement": "Z-AUC", "setting": "[1]", "result": "0.298 (inactive)"}, {"measurement": "Z-AUC", "setting": "[1]; [3]", "result": 0.98}, {"measurement": "Z-AUC", "setting": "[1]; measured here: PEO4 Z-AUC", "result": 0.959}]}, {"smiles": "CCN(c1cc(-c2ccc(CN3CCOCC3)cc2)cc(C(=O)NCc2c(C)cc(C)[nH]c2=O)c1C)C1CCOCC1", "values": [{"measurement": "Z-AUC", "setting": "[1]", "result": "0.506 (inactive)"}, {"measurement": "Z-AUC", "setting": "[1]; [3]", "result": 0.489}, {"measurement": "Z-AUC", "setting": "[1]; measured here: PEO4 Z-AUC", "result": 0.0284}]}, {"smiles": "C=CCNC1=C2C[C@@H](C)C[C@H](OC)[C@H](O)[C@@H](C)/C=C(\\C)[C@H](OC(N)=O)[C@@H](OC)/C=C\\C=C(/C)C(=O)NC(=CC1=O)C2=O", "values": [{"measurement": "Z-AUC", "setting": "[1]", "result": "-0.418 (inactive)"}, {"measurement": "Z-AUC", "setting": "[1]; [3]", "result": -0.98}, {"measurement": "Z-AUC", "setting": "[1]; measured here: PEO4 Z-AUC", "result": -0.867}, {"measurement": "Potency", "setting": "[2]; parasite line A", "result": "1.41 µM (active)"}, {"measurement": "Potency", "setting": "[2]; parasite line B", "result": "2.24 µM (active)"}, {"measurement": "Potency", "setting": "3D7", "result": "2.24 µM (active)"}, {"measurement": "Potency", "setting": "7G8", "result": "447 nM (active)"}, {"measurement": "Potency", "setting": "AA1029", "result": "1.41 µM (active)"}, {"measurement": "Potency", "setting": "AS120", "result": "1.41 µM (active)"}, {"measurement": "Potency", "setting": "ATS189", "result": "2.24 µM (active)"}, {"measurement": "Potency", "setting": "ATS95", "result": "2 µM (active)"}, {"measurement": "Potency", "setting": "C2A", "result": "2 µM (active)"}]}, {"smiles": "c1cc(-c2cnn3cc(-c4ccc(N5CCNCC5)cc4)cnc23)c2cccnc2c1", "values": [{"measurement": "Z-AUC", "setting": "[1]", "result": "-1.26 (inactive)"}, {"measurement": "Z-AUC", "setting": "[1]; [3]", "result": -1.26}, {"measurement": "Z-AUC", "setting": "[1]; measured here: PEO4 Z-AUC", "result": -1.83}]}]}
